Where “and” joins values, the source holds several entries; their conditions need not be identical. Equal entries are not always repeated. Compounds without any hit were thinned out: in the full panel of roughly 83,000, 20% have a hit.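 Testing used 96-well plates and a 48-hour single-concentration exposure. Example: -40 means 40% of the starting cells died.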 Some compounds were tested as several samples or in several runs, with calls that do not always agree. Calls of active or inactive are those of the source. Rule for the calls: active = growth percent below 10; inactive = the rest.
The molecules below were run on BT-549 breast (assay: NCI-60 one-dose screen, 48 h (100 = growth as untreated, 0 = no growth, -100 = all killed)). Settings: 10 µM unless noted.
With `CCCCCCCCCCCCCCCc1cc(O)ccc1N` the growth was -36.3% (active) and 12.7% (inactive).
In the case of `CN1CCN(c2ccc3nc(-c4c(N)c5c(F)cccc5[nH]c4=O)[nH]c3c2)CC1`, the growth is reported as -66% (active) and 49.3% (inactive).
With `NC(=S)NS(=O)(=O)c1ccc(N)cc1` the growth was 128% (inactive).
With `COc1cc(Nc2nc3ccccc3nc2NS(=O)(=O)c2ccc(NC(=O)c3ccc(C)c(OC)c3)cc2)cc(OC)c1` the growth was 39.6% (inactive) and -6.94% (active).
For `CC(C(=O)O)n1cc(C#N)c(=O)[nH]c1=O` (stereo unspecified), the growth was 99.4% (inactive).
With `CC1=NN(c2ccccc2)C(=O)C1C(=O)c1ccccc1` (stereo unspecified) the growth was 103% (inactive).
With `NC(=O)NO` the growth was 110% (inactive) and 41.5% (inactive).
`C1CCCCNCCC1` was tested, and the growth was 114% (inactive).
For `OC1CCC(Oc2cccc3cnc(Nc4ccc5nc[nH]c5c4)nc23)CC1` (stereo unspecified), the growth was -19.5% (active) and 18.4% (inactive).
With `C=C1C(=O)O[C@H]2[C@H]1CC/C(COC(=O)NC1CCC(O)CC1)=C\CC[C@@]1(C)O[C@@H]21` (stereo partly specified) the growth was 83.3% (inactive) and 79.1% (inactive).
With `O=C(O)C1C2C=CC(C2)C1C(=O)O` (stereo unspecified) the growth was 96.8% (inactive) and 58.3% (inactive) and 105% (inactive).
In the case of `CCN(CC)CCCC(C)N(Cc1ccccc1)CC(O)c1ccc(Cl)cc1` (stereo unspecified), the growth is reported as 110% (inactive) and 102% (inactive).
With `Cc1cccc(/C=C\C(=O)c2ccccc2)c1` the growth was 90.5% (inactive).
In the case of `Cc1nnc(NC/C=C/c2ccccc2)s1`, the growth is reported as 97.6% (inactive) and 113% (inactive).
With `COc1ccccc1NC(=O)OCC#CCOC(=O)Nc1ccccc1OC` the growth was 91% (inactive).
`O=C1NC(=O)C2(CCc3ccccc32)N1` (stereo unspecified) was tested, and the growth was 115% (inactive) and 98.1% (inactive).
`CC(C)Cc1ccc(C(C)C(=O)NCc2ccc(Cn3c(=O)sn(CCCCl)c3=O)cc2)cc1` (stereo unspecified) was tested, and the growth was 92.3% (inactive) and -67.8% (active).
`Nc1cc2c(cc1N)-c1ccccc1C2` was tested, and the growth was 64.1% (inactive) and 75.5% (inactive).
`CN(Cc1ccccc1)Cc1ccccc1` was tested, and the growth was 106% (inactive).
In the case of `COc1cc(C(=O)c2ccc3c(c2)OCO3)cc(OC)c1OC`, the growth is reported as 45.5% (inactive) and 30.3% (inactive).
For `O=[N+]([O-])c1ccc(Oc2ccccc2)cc1`, the growth was 83.9% (inactive) and 106% (inactive).

Reference: PubChem BioAssay (NCI)
